High-throughput results (PubChem BioAssay)
Rows were chosen to be rich in hits. Some 3.2% of all compounds tested hit in one or more screens of this group.
SMARCA2 act – SMARCA2 (BRM) function activators, primary screen, cell-based, luminescence, high throughput; MG213 cells, MMTV-luciferase reporter, dexamethasone, overnight; 1% of 370,000 active; activation, % at 9.1 µM; AID 652017, 2013; in the data active means activation above about 7.8%;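 further: 0% = vehicle wells and 100% = reference activator wells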
Rtt109 HAT inh – inhibitors of C. albicans Rtt109/Vps75 HAT, primary screen, biochemical, ThioGlo CoA-SH fluorescence, plate reader; 0.16% of 330,000 active; AID 540336, 2011; Histone acetyltransferase RTT109 (Candida albicans (strain SC5314 / ATCC MYA-2876)), …; inhibition, % at 34.9 µM; purified Rtt109/Vps75, 4 h;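 active means inhibition of at least 50% in every replicate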
Target sequence (Q5AAJ8 whole entry, looked up): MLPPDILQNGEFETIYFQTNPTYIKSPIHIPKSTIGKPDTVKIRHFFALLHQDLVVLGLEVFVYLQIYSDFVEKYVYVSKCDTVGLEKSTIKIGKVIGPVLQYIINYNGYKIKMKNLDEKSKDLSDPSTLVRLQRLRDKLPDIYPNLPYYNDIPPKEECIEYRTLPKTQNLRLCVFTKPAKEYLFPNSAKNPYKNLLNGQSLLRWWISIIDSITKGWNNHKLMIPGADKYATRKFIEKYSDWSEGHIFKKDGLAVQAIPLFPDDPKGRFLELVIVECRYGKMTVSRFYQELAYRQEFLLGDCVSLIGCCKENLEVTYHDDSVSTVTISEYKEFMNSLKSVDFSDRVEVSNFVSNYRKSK
esBAF inh – Bmi1 luciferase reporter increase in mESCs, primary screen, esBAF inhibitor project, mouse ES cells, Bmi1 luciferase knock-in, single point | 24 h; 100% = twice the neutral-well signal | reporter increase, % at 12.5 µM | 2% of 350,000 active | AID 602393, 2012; in the data active means activation above about 40%;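 further: 0% = median of the plate's neutral control wells and 100% = double that signal; a rise in the Bmi1 reporter signal indicates esBAF inhibition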
DYRK1A inh – rat Dyrk1A kinase inhibitors, primary screen, biochemical, single point, plate reader; Dual specificity tyrosine-phosphorylation-regulated kinase 1A (Rattus norvegicus), Q63470; ADP-Glo luminescence, NFATc1 peptide; inhibition, % at 12.5 µM; 0.43% of 310,000 active; AID 504441, 2011; in the data active means inhibition above about 50%;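 further: plate controls were vehicle with enzyme for no effect and no enzyme for full effect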
dFosB act – activators of delta FosB homodimer, primary screen, biochemical, fluorescence polarization, TAMRA-CDK5 oligo, single point; Protein FosB (Mus musculus), P13346; 0.99% of 340,000 active; purified delta FosB; percent of positive-control signal above neutral wells; activation, % at 25 µM;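 active means mean activation above about 17%, with every replicate also reaching it, limit read from the data, passing the limit was not always enough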
CDK5 p35 inh – inhibitors of human CDK5/p35 kinase, primary screen, biochemical, single concentration | Recombinant CDK5/p35, ADP-Glo luminescence, 60 min | 0.01% of 330,000 active | inhibition, % at 10 µM | AID 488839, 2010;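 active means highest replicate inhibition of at least 50% and at least 75% of replicates reaching 50%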;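 further: plate controls were DMSO neutral control for no effect and GW8510 at 10 µM for full effect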
Starred values were filed as active, the others as inactive; . = not tested or not shown.

SMILES	SMARCA2 act	Rtt109 HAT inh	esBAF inh	DYRK1A inh	dFosB act	CDK5 p35 inh
O=C(Nc1cccc(Cl)c1)OCCOc1ccccc1	3	-4	61*	16	1	0
O=C1c2ccccc2C(=O)N1Cc1nc2ccccc2c(=O)n1CCCn1ccnc1	-1	0	.	41	-13	0
COc1cccc(CNC(=O)C[C@@H]2CC[C@H](NC(C)=O)[C@H](CO)O2)c1	.	.	6	.	.	.
Cn1c(/C=N/NC(=O)c2ccccc2)nc2ccccc21	-1	-4	26	1	-18	1
CC(C)NC(=O)N[C@@H]1CC[C@@H](CCn2cc(-c3ccc(F)cc3)nn2)O[C@H]1CO	.	.	15	.	.	.
COc1cccc(NC(=O)Cn2c(=O)n(CCCC(=O)NCc3ccco3)c(=O)c3ccccc32)c1	0	4	-13	.	-10	0
CC(=O)c1cccc(Nc2ccc(Br)cc2)c1	6	.	54*	.	.	.
COc1ccc(OCc2cc(C(=O)NCC3CCOCC3)no2)c(Cl)c1	6	-7	55*	-1	-7	0
C[C@H]1CN([C@@H](C)CO)C(=O)Cc2cc(NS(=O)(=O)c3ccc(Cl)cc3)ccc2O[C@H]1CN(C)C(=O)Nc1ccc(C(F)(F)F)cc1	.	.	7	.	.	.
c1ccc(CSc2ncnc3c2ncn3C2CCCCO2)cc1 (stereo unspecified)	3	1	84*	-1	-11	-1
O=C1N=C(N2CCCCC2)SC1=C1CCCCC1	-2	6	75*	-4	-3	1
COc1ccc(NC(=O)Nc2ccc3nccnc3c2)cc1	7.9*	-12	55*	6	3	1
Cc1ccc(C)c(NC(=O)c2cc3ccccc3o2)c1	2	5	74*	2	-14	1
Cc1cc(C(F)(F)Cl)n2ncc(-c3ccccn3)c2n1	-2	5	61*	-4	-11	1
CC(=O)Nc1sc(C)c(C)c1C(=O)OCCOc1ccccc1	3	-5	55*	0	-9	-1
CCNC(=O)O/N=C(\C)c1sc(-c2ccc(Cl)cc2)nc1C	4	-4	43*	6	-27	1
COc1ccc(C(=O)COC(=O)c2ccccc2O)c(OC)c1	5	.	76*	.	-11	-1
O=C(CSc1nnnn1-c1ccccc1)Nc1ncc(Cc2cccc(Cl)c2Cl)s1	-4	2	.	1	77*	2
Cc1ccc(C(=O)Nc2cccnc2)cc1Cl	2	2	55*	.	4	-1
Cc1cc(C)cc(NC(=O)CSc2nc3ccncc3[nH]2)c1	-3	-8	-5	2	-6	0
C[C@@H]1CN([C@@H](C)CO)C(=O)c2cccc(NC(=O)NC3CCCCC3)c2O[C@@H]1CN(C)Cc1ccc2c(c1)OCO2	.	.	-7	.	.	.
COc1ccccc1-c1ccc2c(c1)O[C@@H](CN(C)S(=O)(=O)c1ccc(F)cc1)[C@@H](C)CN([C@H](C)CO)S2(=O)=O	.	.	0	.	.	.
CC(C)NC(=O)Cn1c(SCC(=O)N2CCc3ccccc3C2)nc2ccccc21	-2	-2	-7	-4	-8	-1
Nc1nc(SCC(=O)N2CCc3ccccc3C2)[nH]c(=O)c1-c1ccccc1	1	-5	56*	-1	1	0
Oc1ccccc1-c1csc(-c2ccccc2)n1	2	15	77*	2	4	1
